From PubChem BioAssay (NCI)
Compounds without any hit were thinned out: in the full panel of roughly 83,000, 20% have a hit.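 Interpretation: 100, growth as untreated; towards 0, rising growth inhibition; 0, no net growth; 0 to -100, cell death. Compounds scoring below 10 were considered active.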 Active and inactive are the calls of the source.

Columns and labels:
Assay in all cases: NCI-60 one-dose screen, 48 h (100 = growth as untreated, 0 = no growth, -100 = all killed)
[1] = test system: HCT-15 colon; conditions: 10 µM unless noted
[2] = test system: HT29 colon; conditions: 10 µM unless noted
[3] = test system: SNB-75 CNS; conditions: 10 µM unless noted
[4] = test system: SNB-19 CNS; conditions: 10 µM unless noted
[5] = test system: U251 CNS; conditions: 10 µM unless noted
[6] = test system: PC-3 prostate; conditions: 10 µM unless noted
[7] = test system: SK-MEL-5 melanoma; conditions: 10 µM unless noted
[8] = test system: UACC-62 melanoma; conditions: 10 µM unless noted
[9] = test system: LOX IMVI melanoma; conditions: 10 µM unless noted
[10] = test system: SK-MEL-28 melanoma; conditions: 10 µM unless noted
[11] = test system: SK-MEL-2 melanoma; conditions: 10 µM
[12] = test system: EKVX NSCLC; conditions: 10 µM unless noted
[13] = test system: SN12C renal; conditions: 10 µM unless noted
[14] = test system: UO-31 renal; conditions: 10 µM unless noted
[15] = test system: TK-10 renal; conditions: 10 µM unless noted
[16] = test system: ACHN renal; conditions: 10 µM unless noted
[17] = test system: CAKI-1 renal; conditions: 10 µM unless noted
[18] = test system: CCRF-CEM leukemia; conditions: 10 µM unless noted
[19] = test system: MOLT-4 leukemia; conditions: 10 µM unless noted
[20] = test system: A498 renal; conditions: 10 µM unless noted

Measured: growth

Cc1nn(-c2nc3ccccc3[nH]2)c2c1C(c1ccc(OCc3ccc(F)cc3)cc1)CC(=O)N2 (centres undefined)
active: [19] 7.48%
inactive: [1] 41.5% | [2] 70.1% | [3] 48.3% | [4] 64.9% | [5] 41.6% | [6] 43.8% | [7] 68.3% | [8] 61.3% | [9] 28% | [10] 63% | [11] 30.7% | [12] 81.7% | [13] 55.4% | [14] 36.9% | [15] 56.1% | [16] 48.2% | [17] 66.2% | [18] 52.8%

NS(=O)(=O)c1ccc(CCN2C(=O)/C(=C\c3ccc(Cl)cc3)C=C2c2ccc3ccccc3c2)cc1
inactive: [1] 94.9% | [2] 87.9% | [3] 78.1% | [4] 92.5% | [5] 85.5% | [6] 75.8% | [7] 94.8% | [8] 71.8% | [9] 96.1% | [10] 103% | [11] 106% | [12] 89.4% | [13] 94% | [14] 78.4% | [15] 95.5% | [16] 90% | [17] 82.4% | [18] 106% | [19] 86.3%

O=C(NCCO)Nc1ccc(-c2nc(N3CCOCC3)c3cccn3n2)cc1
active: [3] -31.9% | [6] 9.72% | [7] -27.6% | [8] -37.7% | [9] 4.86% | [10] -7.13% | [11] -9.19% | [12] 3.13% | [13] 5.36% | [14] -18.2% | [15] -23.5% | [16] 9.2% | [17] 9.37% | [20] -54.8%
inactive: [1] 11.5% | [2] 14.4% | [4] 18.3% | [5] 18.3% | [18] 27.4% | [19] 16.2%

C=C1C(=O)O[C@H]2[C@H]1CC/C(CNC(=O)c1cc3cc(OC)ccc3[nH]1)=C\CC[C@@]1(C)O[C@@H]21
inactive: [3] 51.4% | [4] 44% | [5] 14.5%
active: [1] -78.4% | [2] -70.9% | [6] -52.5% | [7] -39.2% | [8] -66.1% | [9] -93.5% | [10] -59.3% | [11] -42.7% | [12] -55.9% | [13] -38.5% | [14] -75.8% | [15] -83% | [16] -76.2% | [17] -74.1% | [18] -19.3% | [19] -31%

CCN(CC)CCCC(C)Nc1cc(-c2ccc(C(F)(F)F)cc2)c(C#N)c2nc3ccccc3n12 (centres undefined)
inactive: [4] 34.9% | [6] 22.1% | [11] 79.3% | [12] 35.6% | [15] 68.2% | [17] 52.2% | [20] 87.5%
active: [1] 3.48% | [2] -2.76% | [3] -56.1% | [5] 3.09% | [7] -89.9% | [8] -67.3% | [9] -80.6% | [10] -64.7% | [13] -30.3% | [14] -76.5% | [16] -65.2% | [18] -7.3% | [19] -28.2%

COC(=O)[C@]12CC[C@@H](C)[C@H](C)[C@@H]1C1=CC[C@@H]3[C@@]4(C)C(C#N)=CC(C)=C4CC[C@@]3(C)[C@]1(C)CC2
inactive: [1] 89.5% | [2] 73.7% | [3] 84.5% | [4] 96.3% | [5] 87.2% | [6] 68.9% | [7] 86.3% | [8] 69.3% | [9] 92.1% | [10] 91.4% | [11] 82.9% | [12] 92.8% | [13] 93.3% | [14] 84.8% | [15] 99.2% | [16] 79% | [17] 76.8% | [18] 16% | [19] 78.8%

O=C(Nc1ccc(N=Nc2ccccc2)cc1)c1cccc2ccccc12
inactive: [1] 21.8% | [2] 35.4% | [3] 39.3% | [4] 67.3% | [5] 63.6% | [6] 54.8% | [7] 59% | [8] 34.6% | [9] 64.4% | [10] 67.5% | [11] 56.4% | [12] 71.5% | [13] 78.8% | [14] 68.3% | [15] 76.2% | [16] 77.5% | [18] 49.8% | [19] 37.2%

CO/C=C/C(=O)c1cc2cnc3c(=N)cc(NC(=O)C(C)C)c([nH]1)c23
active: [1] -26.8% | [2] -21.5% | [3] -11.8% | [4] -29.8% | [5] -74.3% | [6] -21.6% | [7] -96.9% | [8] -53.8% | [9] -73.9% | [10] -44.8% | [11] -65.6% | [12] -36.4% | [13] 1.75% | [14] -20.1% | [15] -47.2% | [16] -1.54% | [20] -46.1% | [18] 0.169% | [19] -38.7%

Cc1cc(N2CCCC2)nc(N(CCCNc2ccnc3cc(Cl)ccc23)Cc2ccc3c(c2)OCO3)n1
inactive: [4] 23.5% | [6] 20.7% | [12] 35.9% | [13] 29.3% | [20] 13.6%
active: [1] 3.01% | [2] -23.9% | [3] 3.65% | [5] -9.48% | [7] -96.8% | [8] -32.9% | [9] -78.3% | [10] -82% | [11] -50.7% | [14] -24.5% | [15] -12.6% | [16] -10.7% | [18] 1% | [19] -15.4%

COc1ccc(-n2c(=O)c3ccccc3n(Cc3ccc(C(=O)NO)cc3)c2=O)cc1
active: [5] -40.2% | [6] -24.6% | [7] 6.91% | [8] -30.8% | [9] -71.5% | [10] -17.4% | [18] 3.15% | [19] -10.1%
inactive: [1] 61.3% | [2] 29.6% | [3] 11% | [4] 18.1% | [11] 14.2% | [12] 16.7% | [13] 33.6% | [14] 55% | [15] 19.6% | [17] 64.9%

CCCCCCC1(/C=N/NC(N)=O)NC(=O)NC1=O (centres undefined)
inactive: [1] 98.3% | [2] 76.9% | [3] 82.2% | [4] 105% | [5] 94.3% | [6] 91.8% | [7] 96.9% | [8] 99% | [9] 97.4% | [10] 106% | [11] 98.8% | [12] 91.8% | [13] 105% | [14] 87.2% | [15] 99.1% | [16] 105% | [18] 102% | [19] 101%

O=CC(OC(=O)c1ccccc1)C(OC(=O)c1ccccc1)C(COC(c1ccccc1)(c1ccccc1)c1ccccc1)OC(=O)c1ccccc1 (centres undefined)
active: [6] 3.19% | [10] 0.343% | [18] -18.6% | [19] -14.6%
inactive: [1] 48.8% | [2] 52.6% | [3] 94% | [4] 78.8% | [5] 19% | [7] 70.3% | [8] 63.4% | [9] 13.8% | [11] 96.7% | [12] 88.8% | [13] 61.8% | [14] 19.8% | [15] 77.8% | [16] 60% | [20] 122%

CC(=Nc1ccccc1)C1=C(O)C(Cc2ccc(O)cc2)NC1=O (centres undefined)
inactive: [1] 12.1% | [3] 15.2% | [4] 34% | [5] 12.8% | [6] 15.7% | [8] 28.6% | [9] 19.2% | [10] 40% | [11] 42.2% | [12] 20.4% | [13] 43.5% | [14] 42.3% | [15] 68.2% | [16] 33.2%
active: [2] 1.34% | [7] -44% | [20] -25.6% | [19] -3.04%

COc1ccc(-c2nc(N)ncc2Oc2ccccc2OC)c(O)c1
inactive: [1] 17.2% | [2] 10.3% | [3] 10.8% | [4] 41.5% | [5] 30.6% | [6] 31% | [7] 25% | [8] 51% | [9] 34% | [10] 63.1% | [11] 17.4% | [12] 40.1% | [13] 48.7% | [14] 46% | [15] 55.9% | [20] 34.3% | [18] 19.7% | [19] 26.9%

CC1(O)CCC2CC3OC3(C)CCC3OC3(C)C(O)CC1C2(C)C (centres undefined)
inactive: [1] 102% | [2] 102% | [3] 95.3% | [4] 99.3% | [5] 98.3% | [6] 87.4% | [7] 112% | [8] 98.3% | [9] 93.7% | [10] 112% | [11] 103% | [12] 87.8% | [13] 103% | [15] 107% | [16] 101% | [17] 99.2% | [18] 91.5% | [19] 106%

COc1ccc2nc3cc(Cl)ccc3c(Nc3ccc(N(C)C)cc3)c2c1
active: [19] 0.475%
inactive: [1] 91.1% | [2] 72.1% | [3] 111% | [4] 101% | [5] 93.5% | [6] 85.4% | [7] 100% | [8] 98.1% | [9] 88.8% | [10] 112% | [11] 96.8% | [12] 92.9% | [13] 91.1% | [14] 84% | [15] 128% | [16] 100% | [18] 57.5%
